The panel holds about 83,000 compounds, 20% with a hit somewhere; the sample as a whole holds those more often.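 Negative percent growth values reflect cell death: -40 means 40% of the cells present at the start died, and -100 means all died.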 Values without a mark were called inactive. Active and inactive are the calls of the source. The calls were made as follows: active = growth percent below 10; inactive = the rest.
The compounds below were run on MDA-MB-468 breast (assay: NCI-60 one-dose screen, 48 h (100 = growth as untreated, 0 = no growth, -100 = all killed)). Details: 10 µM unless noted.
`C=CCn1cc(C=C2C(=O)N(C)C(=O)N(C)C2=O)c2ccccc21` was tested, and the growth was -35.5% (active). `NC(=Nc1ccccc1)N[N+](=O)[O-]` showed a growth of 92.2%. Compound `S=P(NC1CCCCC1)(N1CC1)N1CC1` has a growth of 103%. Work on `Nc1ccc2c(c1)Cc1cc(Br)ccc1-2` yielded a growth of 85.2%. For `ClCCN(CCCl)c1nc(Cl)c(C2CC(c3ccccc3)=NN2c2cc(Cl)cc(Cl)c2)s1` (stereo not given), the growth was 111%. Work on `Cc1cc(NC(=O)NCc2ccc(N3C(N)=NC(N)=NC3(C)C)cc2)ccc1S(=O)(=O)F` yielded a growth of 63.3%. For `CCCCCCCC[n+]1ccc2ccccc2c1`, the growth was 8.79% (active). Compound `COc1ccc(C2SCC(=O)Nc3c2c(C)nn3-c2nc3ccc(C)cc3s2)cc1O` (stereo not given) has a growth of 23.4%. `Clc1ccc(CO/N=C(\Cn2ccnc2)c2ccc(Cl)cc2Cl)c(Cl)c1` was tested, and the growth was -24.5% (active). `O=C1NC2(CCNCC2)Nc2ccccc21` was tested, and the growth was 98.8%. In the case of `Cc1cc(C(C)(C)c2ccc(O)c(C)c2)ccc1O`, the growth is reported as 87.8%. For `Clc1cc(N2CC2)nc(N2CC2)n1`, the growth was 9.71% (active). `CCN(CC)CCn1c(=O)n(C)c2ccccc21` gave a growth of 100%. With `CC1(C)N=C(N)N=C(N)N1c1ccc(CCCCc2ccc(Cl)c(S(=O)(=O)F)c2)c(Cl)c1` the growth was 6.7% (active). Work on `CC(=O)O[C@@H]1CC[C@]2(C)[C@H]3CC[C@]4(C)C(=O)CC[C@H]4[C@@H]3C[C@@H]3SC(N)=N[C@@]32C1` yielded a growth of 29.6%. `O=CC1(c2ccccc2)CCN(Cc2ccccc2)CC1` was tested, and the growth was 103%. In the case of `COc1ccc(/C=C/c2cc(OC)c(OC)c(OC)c2)cc1NC(=O)/C=C/c1ccc(F)cc1`, the growth is reported as 13.3%. `CN[C@]1(c2ccccc2Cl)CCCC[C@H]1NCCCN1CCN(C)CC1` gave a growth of 85.2%. `c1ccc2c(c1)sc1ccccc12` gave a growth of 97.2%. With `Oc1ccccc1OB(Oc1ccccc1O)N(CCCl)CCCl` the growth was 84%. In the case of `C/C(=C\c1cc(C(F)(F)F)n(-c2ccc(N)cc2)n1)[C@@H]1C[C@@H]2O[C@]2(C)CCC[C@H](C)[C@H](O)[C@@H](C)C(=O)C(C)(C)[C@@H](O)CC(=O)O1`, the growth is reported as -16.6% (active). `CN1CCCCC1C(C)(O)c1ccccc1` (stereo not given) was tested, and the growth was 102%. For `CC1=C2C(=C[C@@](C)(C=O)[C@@H]2O)C(=O)[C@](C)(O)C12CC2`, the growth was -66.7% (active). For `CC(CC1CCCCC1)NCc1ccccc1` (stereo not given), the growth was 102%. For `C[C@]12CCc3sc(-c4ccccc4O)nc3C1=CC[C@@H]1[C@@H]2CC[C@]2(C)C(=O)CC[C@@H]12`, the growth was 106%. In the case of `CN1C(=O)C23CC4(C56CC78SSC(CO)(C(=O)N7C5Nc5ccccc56)N(C)C8=O)c5ccccc5NC4N2C(=O)C1(CO)SS3` (stereo not given), the growth is reported as -81.7% (active). `COC(=O)C1OC(Oc2ccc(N(CCCl)CCCl)cc2)C(OC(C)=O)C(OC(C)=O)C1OC(C)=O` (stereo not given) showed a growth of 28.3%. For `C/C1=C/C(=O)O[C@@H]2C[C@@H](CC[C@H](C)/C=C\C=C\CC1)O[C@@](OCCc1ccccc1)([C@@H]1CSC(=O)N1)C2`, the growth was 12.2%. Compound `CC1(C)S[C@H]2CC[C@H]3OC(=O)[C@@H]1N23` has a growth of 95.7%. In the case of `Fc1c[c-]c(-c2ccccn2)c(F)c1.[CH3-].[Pt+2].c1ccc([PH+](c2ccccc2)c2ccccn2)cc1`, the growth is reported as -21.7% (active).

— PubChem BioAssay (NCI)
